# Results from PubChem BioAssay AID1159580 (chemical genetic matrix, 2015).
# Screen size: about 5,500 compounds; about 2,000 (36%) were called active. About 18% were inconclusive and are not listed. The list shows a part of the results. A number with no mark means an inactive call. Rule as the data show it: active = normalized growth mostly below about 0.91 (no sharp cut-off); inconclusive = no clear call, values can overlap the other calls; inactive = mostly above about 0.92.
# Experiment: chemical genetic growth profiling, strain panel (AID 1159580);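 also: tested at 20 µM; growth read once vehicle control cultures reached saturation at 30 °C; 1 = growth at the plate median or of vehicle wells; lower values mean less growth of the strain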
# Details: growth OD
smiles,measurement,setting,value
COc1ccc2cc3[n+](cc2c1OC)CCc1cc2c(cc1-3)OCO2,normalized growth,"S. cerevisiae deletion strains, locus YJR075W, strain HOC1, hits give low values",0.394 (active)
same,normalized growth,"S. cerevisiae deletion strains, locus YKL009W, strain mrt4, hits give low values",0.922
same,normalized growth,"S. cerevisiae deletion strains, locus YKL068W, hits give low values",1
same,normalized growth,"S. cerevisiae deletion strains, locus YKL085W, strain MDH1 (second series), hits give low values",0.996
same,normalized growth,"S. cerevisiae deletion strains, locus YKL085W, strain MDH1, hits give low values",0.996
same,normalized growth,"S. cerevisiae deletion strains, locus YKL160W, strain elf1, hits give low values",0.985
same,normalized growth,"S. cerevisiae deletion strains, locus YKL190W, strain CNB1, hits give low values",0.293 (active)
same,normalized growth,"S. cerevisiae deletion strains, locus YKR001C, strain vps1, hits give low values",0.338 (active)
same,normalized growth,"S. cerevisiae deletion strains, locus YKR026C, strain gcn3, hits give low values",0.994
same,normalized growth,"S. cerevisiae deletion strains, locus YKR091W, strain srl3, hits give low values",0.985
same,normalized growth,"S. cerevisiae deletion strains, locus YLL001W, strain dnm1, hits give low values",0.99
same,normalized growth,"S. cerevisiae deletion strains, locus YLL026W, hits give low values",1.02
same,normalized growth,"S. cerevisiae deletion strains, locus YLL041C, strain sdh2, hits give low values",0.989
same,normalized growth,"S. cerevisiae deletion strains, locus YLR027C, strain aat2, hits give low values",0.972
same,normalized growth,"S. cerevisiae deletion strains, locus YLR039C, strain RIC1, hits give low values",0.904
same,normalized growth,"S. cerevisiae deletion strains, locus YLR058C, strain SHM2, hits give low values",0.409 (active)
same,normalized growth,"S. cerevisiae deletion strains, locus YLR102C, strain apc9, hits give low values",0.702 (active)
same,normalized growth,"S. cerevisiae deletion strains, locus YLR113W, strain HOG1, hits give low values",0.83 (active)
same,normalized growth,"S. cerevisiae deletion strains, locus YLR221C, strain rsa3, hits give low values",1
same,normalized growth,"S. cerevisiae deletion strains, locus YLR258W, strain gsy2, hits give low values",0.99
same,normalized growth,"S. cerevisiae deletion strains, locus YLR262C, strain YPT6 (second series), hits give low values",1.04
same,normalized growth,"S. cerevisiae deletion strains, locus YLR262C, strain YPT6, hits give low values",0.82
same,normalized growth,"S. cerevisiae deletion strains, locus YLR268W, strain sec22, hits give low values",0.409 (active)
same,normalized growth,"S. cerevisiae deletion strains, locus YLR320W, strain mms22, hits give low values",0.993
same,normalized growth,"S. cerevisiae deletion strains, locus YLR330W, strain CHS5, hits give low values",0.711 (active)
same,normalized growth,"S. cerevisiae deletion strains, locus YLR342W, strain FKS1 (second series), hits give low values",0.373 (active)
same,normalized growth,"S. cerevisiae deletion strains, locus YLR342W, strain FKS1, hits give low values",0.979
same,normalized growth,"S. cerevisiae deletion strains, locus YLR357W, strain rsc2, hits give low values",0.948
same,normalized growth,"S. cerevisiae deletion strains, locus YLR370C, strain arc18, hits give low values",0.99
same,normalized growth,"S. cerevisiae deletion strains, locus YLR371W, strain rom2, hits give low values",0.8 (active)
same,normalized growth,"S. cerevisiae deletion strains, locus YLR384C, strain iki3, hits give low values",0.975
same,normalized growth,"S. cerevisiae deletion strains, locus YLR418C, strain cdc73, hits give low values",0.478 (active)
same,normalized growth,"S. cerevisiae deletion strains, locus YML016C, strain PPZ1, hits give low values",0.413 (active)
same,normalized growth,"S. cerevisiae deletion strains, locus YML032C, strain rad52, hits give low values",0.459 (active)
same,normalized growth,"S. cerevisiae deletion strains, locus YML120C, strain ndi1, hits give low values",0.996
same,normalized growth,"S. cerevisiae deletion strains, locus YML124C, strain tub3, hits give low values",0.652 (active)
same,normalized growth,"S. cerevisiae deletion strains, locus YMR058W, strain fet3, hits give low values",0.985
same,normalized growth,"S. cerevisiae deletion strains, locus YMR078C, strain ctf18, hits give low values",0.912
same,normalized growth,"S. cerevisiae deletion strains, locus YMR125W, strain sto1, hits give low values",0.981
same,normalized growth,"S. cerevisiae deletion strains, locus YMR129W, hits give low values",0.991
same,normalized growth,"S. cerevisiae deletion strains, locus YMR205C, strain PFK2, hits give low values",0.967
same,normalized growth,"S. cerevisiae deletion strains, locus YMR223W, strain ubp8, hits give low values",0.393 (active)
same,normalized growth,"S. cerevisiae deletion strains, locus YMR231W, strain pep5, hits give low values",0.995
same,normalized growth,"S. cerevisiae deletion strains, locus YMR263W, strain SAP30, hits give low values",0.55 (active)
same,normalized growth,"S. cerevisiae deletion strains, locus YMR307W, strain GAS1, hits give low values",0.986
same,normalized growth,"S. cerevisiae deletion strains, locus YNL067W, strain RPL9B, hits give low values",0.319 (active)
same,normalized growth,"S. cerevisiae deletion strains, locus YNL071W, strain lat1, hits give low values",0.991
same,normalized growth,"S. cerevisiae deletion strains, locus YNL128W, strain TEP1, hits give low values",0.518 (active)
same,normalized growth,"S. cerevisiae deletion strains, locus YNL153C, strain GIM3, hits give low values",0.701 (active)
same,normalized growth,"S. cerevisiae deletion strains, locus YNL183C, strain NPR1, hits give low values",0.855
same,normalized growth,"S. cerevisiae deletion strains, locus YNL209W, strain ssb2, hits give low values",0.98
same,normalized growth,"S. cerevisiae deletion strains, locus YNL233W, strain BNI4, hits give low values",0.593 (active)
same,normalized growth,"S. cerevisiae deletion strains, locus YNL248C, strain rpa49, hits give low values",0.975
same,normalized growth,"S. cerevisiae deletion strains, locus YNL250W, strain rad50, hits give low values",0.995
same,normalized growth,"S. cerevisiae deletion strains, locus YNL271C, strain bni1, hits give low values",0.963
same,normalized growth,"S. cerevisiae deletion strains, locus YNL298W, strain CLA4, hits give low values",0.971
same,normalized growth,"S. cerevisiae deletion strains, locus YNL307C, strain MCK1, hits give low values",0.561 (active)
same,normalized growth,"S. cerevisiae deletion strains, locus YNL322C, strain KRE1 (second series), hits give low values",0.987
same,normalized growth,"S. cerevisiae deletion strains, locus YNL322C, strain KRE1, hits give low values",0.496 (active)
same,normalized growth,"S. cerevisiae deletion strains, locus YNR049C, strain mso1, hits give low values",0.998
same,normalized growth,"S. cerevisiae deletion strains, locus YNR052C, strain pop2, hits give low values",0.671 (active)
same,normalized growth,"S. cerevisiae deletion strains, locus YOL006C, strain TOP1, hits give low values",0.405 (active)
same,normalized growth,"S. cerevisiae deletion strains, locus YOL012C, strain htz1",2.03 [resistant] (active)
same,normalized growth,"S. cerevisiae deletion strains, locus YOL147C, strain pex11, hits give low values",0.603 (active)
same,normalized growth,"S. cerevisiae deletion strains, locus YOR001W, strain rrp6, hits give low values",0.973
same,normalized growth,"S. cerevisiae deletion strains, locus YOR061W, strain CKA2, hits give low values",0.378 (active)
same,normalized growth,"S. cerevisiae deletion strains, locus YOR069W, strain VPS5, hits give low values",0.731 (active)
same,normalized growth,"S. cerevisiae deletion strains, locus YOR070C, strain gyp1, hits give low values",0.984
same,normalized growth,"S. cerevisiae deletion strains, locus YOR080W, strain dia2, hits give low values",0.992
same,normalized growth,"S. cerevisiae deletion strains, locus YOR083W, strain WHI5, hits give low values",0.994
same,normalized growth,"S. cerevisiae deletion strains, locus YOR106W, strain vam3, hits give low values",1.02
same,normalized growth,"S. cerevisiae deletion strains, locus YOR136W, strain idh2, hits give low values",0.748 (active)
same,normalized growth,"S. cerevisiae deletion strains, locus YOR144C, strain elg1, hits give low values",0.586 (active)
same,normalized growth,"S. cerevisiae deletion strains, locus YOR184W, strain ser1, hits give low values",0.333 (active)
same,normalized growth,"S. cerevisiae deletion strains, locus YOR231W, strain MKK1, hits give low values",0.822 (active)
same,normalized growth,"S. cerevisiae deletion strains, locus YOR265W, strain rbl2, hits give low values",0.984
same,normalized growth,"S. cerevisiae deletion strains, locus YOR270C, strain vph1, hits give low values",0.976
same,normalized growth,"S. cerevisiae deletion strains, locus YOR290C, strain snf2, hits give low values",0.96
same,normalized growth,"S. cerevisiae deletion strains, locus YOR316C, strain cot1, hits give low values",0.663 (active)
same,normalized growth,"S. cerevisiae deletion strains, locus YPL051W, strain arl3, hits give low values",0.994
same,normalized growth,"S. cerevisiae deletion strains, locus YPL055C, strain LGE1, hits give low values",0.525 (active)
same,normalized growth,"S. cerevisiae deletion strains, locus YPL078C, strain atp4, hits give low values",0.991
same,normalized growth,"S. cerevisiae deletion strains, locus YPL106C, strain sse1, hits give low values",0.964
same,normalized growth,"S. cerevisiae deletion strains, locus YPL240C, strain hsp82, hits give low values",1.01
same,normalized growth,"S. cerevisiae deletion strains, locus YPL241C, strain CIN2, hits give low values",0.558 (active)
same,normalized growth,"S. cerevisiae deletion strains, locus YPL256C, strain CLN2, hits give low values",0.786 (active)
same,normalized growth,"S. cerevisiae deletion strains, locus YPR119W, strain clb2, hits give low values",0.804 (active)
same,normalized growth,"S. cerevisiae deletion strains, locus YPR141C, strain kar3, hits give low values",1.01
same,normalized growth,"S. cerevisiae deletion strains, locus YPR163C, strain tif3, hits give low values",0.984
same,normalized growth,"S. cerevisiae deletion strains, locus YPR167C, strain met16, hits give low values",0.622 (active)
same,normalized growth,"S. cerevisiae deletion strains, strain wtn01, hits give low values",0.305 (active)
same,normalized growth,"S. cerevisiae strains, strain wild type, hits give low values",0.408 (active)
